Assay outcomes as filed in PubChem BioAssay.
Rows were chosen to be rich in hits. Some 10% of all compounds tested hit in one or more screens of this group.
Luciferase inh = Firefly luciferase inhibition profiling of diverse chemical library using quantitative high-throughput screening | Luciferin 4-monooxygenase (Photinus pyralis), P08659 | purified P. pyralis luciferase, luminescence, biochemical | Potency, µM (doses to about 115 µM), usual class: inhibitors | 2.5% of 76,000 active; note: nearly all actives have a fitted effect of over 65% in size
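Purified P. pyralis luciferase (10nM final) in 50mM Tris acetate pH 7.5, 10mM Mg acetate, 0.01% Tween-20, 0.05% BSA with 10uM D-luciferin and 10uM ATP. Compounds titrated qHTS. Luminescence imaged on CCD.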
HEK293 tox = Cytotoxic Profiling in HEK 293 Cell Line of Diverse Libraries Using Quantitative High-Throughput Screening. HEK 293 viability, ATP luminescence (CellTiter-Glo), 48-72 h. Potency, µM (top dose mostly 115 µM), for the others: top-dose activity change, negative = cytotoxicity, most hits filed as inhibitors. 6.6% of 94,000 active. AID 1345083, 2018; note: nearly all actives have a fitted effect of over 60% in size
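HEK 293 cells seeded at 250 cells/well were exposed to compound for 48 or 72 hr at 37 degree Celsius. Viability taken as ATP content by CellTiter-Glo luminescence.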
3T3 cytotox = Cytotoxic Profiling in NIH 3T3 Cell Line of Diverse Libraries Using Quantitative High-Throughput Screening. NIH 3T3 viability, CellTiter-Glo ATP luminescence, 48-72 h. Potency, µM (highest dose often 96.7 µM), for inactives: top-dose activity change, negative = cytotoxicity, most hits filed as inhibitors. 4.3% of 94,000 active; note: nearly all actives have a fitted effect of over 55% in size
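Cells were seeded at 400 per well, treated with pin-transferred compound, and kept 48 or 72 hr at 37 °C before CellTiter-Glo addition and luminescence imaging of cellular ATP.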
GPT2 inh = Primary qHTS assay for inhibitors of Glutamate pyruvate transaminase 2 (GPT2). Alanine aminotransferase 2 (Homo sapiens), Q8TD30. Potency, µM (series often up to 57.7 µM), inactives show top-dose activity change, negative = inhibition, actives largely listed as inhibitors. Recombinant GPT2, coupled pyruvate oxidase/HRP Amplex Red fluorescence. 0.25% of 100,000 active; note: nearly all actives have a fitted effect of over 60% in size
Target sequence (Q8TD30 whole entry, looked up): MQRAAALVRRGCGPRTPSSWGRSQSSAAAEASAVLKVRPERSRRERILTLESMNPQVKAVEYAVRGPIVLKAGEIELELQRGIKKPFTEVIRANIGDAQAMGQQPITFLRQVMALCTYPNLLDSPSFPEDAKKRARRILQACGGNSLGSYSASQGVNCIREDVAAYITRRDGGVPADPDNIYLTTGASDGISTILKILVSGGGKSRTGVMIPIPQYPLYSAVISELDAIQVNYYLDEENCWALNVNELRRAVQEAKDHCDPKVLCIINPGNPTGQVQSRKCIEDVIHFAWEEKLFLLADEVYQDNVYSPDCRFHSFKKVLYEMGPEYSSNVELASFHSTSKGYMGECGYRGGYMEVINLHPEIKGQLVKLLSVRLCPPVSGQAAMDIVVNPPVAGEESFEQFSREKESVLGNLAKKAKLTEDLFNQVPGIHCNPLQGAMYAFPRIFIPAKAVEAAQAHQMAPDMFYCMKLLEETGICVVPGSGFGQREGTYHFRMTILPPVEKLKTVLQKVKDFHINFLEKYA
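Fluorescence read-out: pyruvate from GPT2 turnover coupled to pyruvate oxidase, HRP and Amplex Red (0.2mM ThPP, 0.2U/mL PO and HRP, 50uM Amplex final). Substrates 250uM a-KG, 2mM L-alanine; enzyme 10ng/uL; 30 min RT.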
hNpr1 antagonist = Natriuretic polypeptide receptor (hNpr1) antagonism - Primary qHTS | Atrial natriuretic peptide receptor 1 (Homo sapiens), P16066 | HEK293 hNpr1 GloSensor cGMP, ANP-stimulated luminescence | Potency, µM (highest dose often 46.3 µM), without a hit: at the highest dose activity change, negative = inhibition, usual class: inhibitors | 1.6% of 76,000 active | AID 1347048, 2019; calls by dose curve; note: nearly all actives have a fitted effect of over 60% in size
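Compound pre-incubated 30 min at room temperature on GloSensor-loaded HEK293 cells stably carrying hNpr1 and the pGS-40F cGMP biosensor. Stimulation uses hNppA at 0.1 nM final; luminescence is taken at baseline and 20 min post-agonist.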
* marks the source's active call; other numbers are inactive results; i = inactive; u = inconclusive; x = no result shown; [ ] = dose if it differs, or a comment. Unless noted, calls come from the whole dose curve; as a rule, active = well fitted curve in the direction sought with a large enough effect; inconclusive = small, poorly fitted or top-dose-only effect, or another doubt; inactive = no such curve, though single readings can be large; an effect the other way counts as inactive or inconclusive. % is set by controls: 0 for no effect and ±100 for the full control effect; potency is the fitted concentration of half-maximal effect.

SMILES | Luciferase inh | HEK293 tox | 3T3 cytotox | GPT2 inh | hNpr1 antagonist
Cc1ccc(C2Cn3nnc(C(=O)N4CCC(C(=O)NC5CCCC5)CC4)c3CO2)cc1 (stereo not drawn) | 11µM* | 6% | i | i | 1%
COCC(=O)N1CCc2cn(CC(C)C)c3cccc(c23)C1 | i | 79µM* | u | i | -11%
Cc1noc(-c2ccc3c(c2)OCO3)c1C(=O)NC(C)CCc1ccccc1 (stereo not drawn) | i | 45µM* | u | i | -15%
CC(C)CCNC(=O)CCC1CCCN(S(=O)(=O)c2cccc(F)c2)C1 (stereo not drawn) | x | 45µM* | u | 1% | x
COc1ccc(C2Cn3cnc(C(=O)N4CCC(C(=O)Nc5ccc(F)c(F)c5)CC4)c3CO2)cc1 (stereo not drawn) | i | -2% | -5% | -8% | -12%
Cc1nc(C2CC(O)C2)cc(N2CC(N3CCOCC3)C2)n1 (stereo not drawn) | i | -1% | 5% | 4% | 3%
O=C(Nc1ccccc1)Nc1ccc([C@@H](O)[C@H]2COCC(=O)N2Cc2ccc(F)cc2)cc1 | u | 79µM* | u | 2% | 5%
CCC1Oc2ccc(NC(=O)Cc3ccccc3)cc2CN(Cc2ccc(F)cc2)C1=O (stereo not drawn) | i | u | u | i | -6%
COc1ccc(CNC(=O)c2cc3n(n2)CC(c2ccc(Cl)cc2)OC3)c(OC)c1 (stereo not drawn) | i | u | u | 0% | -15%
O[C@@H]1C[C@@H](c2nc(-c3ccc4c(c3)OCO4)no2)N(Cc2ccncc2)C1 | u | 89µM* | u | i | u
O=C1CC(c2ccccc2)N(Cc2ccc(F)c(F)c2)CCCCCN1 (stereo not drawn) | i | u | 40µM* | i | -21%
O=C(NCC1CCCCC1)c1ccc2c(c1)N(S(=O)(=O)c1ccccc1)CC2 | i | u | 40µM* | i | -5%
Cc1noc(C)c1-c1cc2cc(C(C)C)oc2c(N2CCN(C)CC2)n1 | i | u | u | 2%[88.5 µM] | -1%[70.6 µM]
O=C1N(CCc2ccccc2)c2ccccc2C12CCN([S+](=O)([O-])c1cccc(C(F)(F)F)c1)C2 (stereo not drawn) | i | u | u | -2% | 20%
O=C(C1CCN(CC2CC2)CC1)N1CCC(c2nc3ncccc3[nH]2)CC1 | x | i | -3% | i | x
Cc1cc(C)n(CC(=O)N2CC(N(C)Cc3cccnc3)C2)n1 | 35µM* | 9% | i | 1% | 1%
Cc1nn(-c2ccc(F)cc2)c(Oc2ccccc2F)c1CCC(=O)N1CCCC1 | i | 35µM* | 28µM* | 0% | -10%
CCC(C)Nc1ncnc2c1CN(C1CCCNCC1)C(=O)CN2C (stereo not drawn) | x | -8% | -2% | 3% | x
CCOC(=O)c1ccc(NC(=O)C2CC(=O)N(c3n[nH]c4ccccc34)C2)cc1 (stereo not drawn) | i | u | u | -5% | 1%
O=C(NC1CC1)C1CCCCN1Cc1ccc(-c2ccsc2)cc1 (stereo not drawn) | x | u | 79µM* | 5%[88.5 µM] | x
COc1cc(-c2noc(-c3nc(-c4ccccc4)no3)n2)cc(OC)c1OC | i | -3% | i | i | -1%
COCC(=O)Nc1cc(C2CC2)nn1C | x | -12%[230 µM] | -20%[174 µM] | 3%[88.5 µM] | x
COc1ccccc1Nc1ccnc(N2CCC(NC(=O)NC3CCCC3)CC2)n1 | x | u | u | -17% | x
OC1(CNCc2cc(C(F)(F)F)ccc2F)CNCCOC1 (stereo not drawn) | i | -2% | 0% | -17% | -2%
O=[S+]([O-])(Nc1cccnc1)c1ccc2c(c1)OCCN(Cc1ccccc1)C2 | i | u | u | 2%[88.5 µM] | u
SMILES | Luciferase inh | HEK293 tox | 3T3 cytotox | GPT2 inh | hNpr1 antagonist
CC(C)C(=O)N1CCCC1C(=O)N1CCC(c2nc3ncccc3[nH]2)CC1 (stereo not drawn) | x | -1% | -4% | -1% | x
COc1ccc(-c2ccc(C(=O)Nc3ccccc3F)c(Cl)c2)nn1 | x | u | -26% | x | x
CCc1ccc(C(=O)N2CCC(Oc3ncccc3C(=O)N3CCCCC3)C2)cc1 (stereo not drawn) | i | -8% | -39% | -10% | 2%
CCC(NS(=O)(=O)c1ccc(C(=O)NC2CC2)cc1)c1cnn(C)c1 (stereo not drawn) | i | -2% | 0% | i | -1%
c1ccc(-c2[nH]ncc2CN2CCCC(N3CCN(c4ccccc4)CC3)C2)cc1 (stereo not drawn) | i | u | -15% | i | 1%
COc1ccc(Cl)cc1C(=O)N1CCC(N2CC3CC(C2)[C@H]2CCCC(=O)N2C3)CC1 (stereo partly drawn) | i | -5% | -4% | i | 3%
CCCC(O)CN1CCC(=O)N(Cc2ccccc2)Cc2ccccc21 (stereo not drawn) | x | u | -11% | x | x
Cn1cccc1CN1CCC(Oc2ccccc2-c2nc(-c3ccncc3)no2)C1 (stereo not drawn) | x | u | 40µM* | i | x
Cc1ccc(CN2CC3(Cc4ccccc4NC3=O)C2)cc1 | x | u | -2%[138 µM] | i | x
Cn1cc(CN2CCN(C(=O)c3ccoc3)CC2)ccc1=O | i | 4% | i | i | -3%
COc1ccc(-c2nnc3ccc(NC(C)C)nn23)nc1 | i | -10%[230 µM] | 50µM* | 1%[88.5 µM] | -3%[70.6 µM]
COc1ccccc1Nc1cnc2ccc(-c3ccccc3OC)nn12 | i | u | u | 3%[88.5 µM] | -9%[70.6 µM]
Cc1ccc(OCc2nc(C3CN(C(=O)c4ccc(C)nc4)C3)no2)cc1 | i | -12% | -14% | -14% | -10%
COc1ccc(-c2noc([C@@H]3C[C@@H](O)CN3Cc3ccc(C)cc3)n2)cc1 | u | u | -9%[174 µM] | -6%[88.5 µM] | 0%[70.6 µM]
COC[C@@H]1CCCN1Cc1cn(Cc2ccccc2)nc1-c1cc2ccccc2o1 | 28µM* | u | u | 0% | -10%
CCCOc1cc(C)c2c(c1C)C[C@H](C(C)C(=O)N1CCC(O)CC1)CC2 (stereo partly drawn) | u | u | u | u | -6%[70.6 µM]
COc1ccc(-c2nn(-c3ccccc3C)c(OC(C)=O)c2-c2ccc(NC(C)=O)cc2)cc1OC | i | u | -21% | i | -3%
Cc1ccc(CNC(=O)c2ccc(-c3ccc(N4CCSCC4)nc3)cc2)o1 | 28µM* | u | u | i | -26%
Cc1ccc(-n2c(C3CCN(C(=O)c4ccc(F)c(F)c4)CC3)n[nH]c2=O)cc1 | i | 12% | 10µM* | i | 2%
COc1ccc(NC(=O)c2ccc3c(c2)C2(CCN(C)C2)CN3Cc2ccccc2)cc1 (stereo not drawn) | i | 71µM* | 50µM* | i | -4%[70.6 µM]
